Test results published in PubChem BioAssay (NCI).
Compounds without any hit were thinned out: in the full panel of roughly 79,000, 15% have a hit. Values without a mark were called inactive. Active and inactive are the calls of the source. No stated cut-off is given here; in the data, active means growth inhibition above about 70%; inactive means the rest.

Assay: NCI Yeast Anticancer Drug Screen. Data for the rad52 strain (AID 147);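 further: 0% = growth of vehicle-treated control cultures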
Settings: S. cerevisiae rad52 mutant growth inhibition, active compounds read high
Protocol: Growth inhibition of yeast strains with defined genetic alterations is measured as a screen for potential anti-cancer activity. Selected strains with alterations in DNA damage repair or cell cycle control were exposed to compounds and growth inhibition was measured relative to vehicle treated controls. The strain used in this assay is rad52

SMILES | growth inhibition (at 1.2 µM) [%] | growth inhibition (at 3.7 µM) [%] | growth inhibition (at 11.0 µM) | growth inhibition (at 33.0 µM) | growth inhibition (at 100.0 µM)
Cc1c2cc[n+](CCN3CCCCC3)cc2c(C)c2c1[nH]c1ccc(O)cc12 | 19 | 44 | 81% (active) | 93% (active) | 98% (active)
NP1(Oc2ccc(F)cc2)=NP(N)(Oc2ccc(F)cc2)=NP(Oc2ccc(F)cc2)(Oc2ccc(F)cc2)=N1 (stereo not given) | -1 | 7 | 74% (active) | 71% (active) | 96% (active)
O=C1CC(=O)N(C2CCCCC2)C(=O)N1c1ccccc1S(=O)(=O)Oc1ccccc1 | 1 | 3 | 4% | 24% | 64%
NC(N)=N/N=C/c1cc(Cl)cc(Cl)c1O | 5 | 4 | 21% | 51% | 98% (active)
C=C(C)[C@@H]1CCc2c(O)c(O)c(=O)cc(C)c2C1 | 0 | 21 | 38% | 77% (active) | 98% (active)
CC(=O)C1=C(C)O/C(=C/c2cccc(Cl)c2)C1=O | 14 | 36 | 27% | 36% | 99% (active)
Nc1ccc2c(c1)sc1ccccc12 | -3 | 2 | 3% | 30% | 99% (active)
CC1=CCCC2C1(C)CCC(C)C2(C)Cc1cc(O)ccc1O (stereo not given) | 12 | 31 | 70% (active) | 98% (active) | 93% (active)
